Results from PubChem BioAssay AID488857 (Sanford-Burnham Center for Chemical Genomics, 2010).
Among all 1,400 compounds or so, about 560 (40%) were called active.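 How the source made its calls: active means mean inhibition over duplicate tests at 10 µM above 50%; inactive means the rest.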 The set was probably picked from earlier hits. Some of the results follow.

Assay: ASC/caspase-1 reporter retest in S. cerevisiae at one dose, specificity check for NALP1 project (AID 488857)
Details: S. cerevisiae ASC/Caspase-1, beta-galactosidase luminescence, 24 h; at 10 µM; hits give high values

Compound | inhibition
COc1ccc(NC(=S)N(C(C)C)C2CCN(C(C)C)CC2)cc1Cl | 25.9% (inactive)
COc1ccc(CCn2c(C(C)C)nc3c(c(=O)c4ccccc4n3C)c2=O)cc1 | 28% (inactive)
CC1Cc2ccccc2N1CC(=O)Nc1ccc2c(c1)OC(F)(F)O2 (configuration not stated) | 29.9% (inactive)
O=C(N/N=C/c1ccncc1)c1cc2ccccc2o1 | 41.4% (inactive)
c1ccc(-c2cccc(-c3ccccn3)n2)nc1 | 97.2% (active)
Cc1ccc2nc(NC(=O)c3ccc4ncsc4c3)sc2c1 | 12.6% (inactive)
O=C1S/C(=C\c2ccc(N3CCOCC3)o2)C(=O)N1c1ccccc1 | 56.8% (active)
CN(C)CCCN(C(=O)c1ccc2c(c1)CCCC2)c1nc2ccc(F)cc2s1 | 61.3% (active)
OCCn1c(-c2ccc(F)cc2)csc1=Nc1ccccc1 | 46.5% (inactive)
CSc1ccc(CN(C)CC(=O)Nc2ccc(C)cc2Br)cc1 | 52.6% (active)
Oc1c(Cl)cc(Cl)c2c1NCCC2 | 64.7% (active)
COc1ccc(CNc2nc(C)c([N+](=O)[O-])c(C)c2C#N)cc1 | 45.5% (inactive)
O=S(=O)(Nc1ccc(Oc2ncccn2)c(Cl)c1)c1ccc(F)cc1 | 32.6% (inactive)
O=C1C2C(C(=O)N1/N=C/c1ccc([N+](=O)[O-])o1)C1C=CC2C12CC2 (configuration not stated) | 38.2% (inactive)
CCN(c1ccccc1)S(=O)(=O)c1cc(NC(=O)Nc2ccccc2C#N)ccc1Cl | 30.4% (inactive)
O=C(Cc1ccc(Cl)cc1)Oc1cccc2cccnc12 | 29.8% (inactive)
NCCS | 58.8% (active)
CCOc1ccc(C(=O)NC(=S)Nc2ccccc2N2CCCCC2)cc1[N+](=O)[O-] | 62.5% (active)
Cc1cc(N2CCOCC2)ccc1/C=C\[N+](=O)[O-] | 56.6% (active)
COc1ccc(Cl)cc1C(=O)O/N=C(\N)c1ccc(Cl)cc1 | 43.9% (inactive)
Cc1c(-c2nc(N)nc(Nc3ccccc3)n2)oc2ccccc12 | 45.6% (inactive)
COC(=O)c1ccccc1SC1CC(=O)N(c2ccccc2)C1=O (configuration not stated) | 49.2% (inactive)
O=C(O)CCCCc1nc2ccccc2s1 | 32% (inactive)

Compound | inhibition
O=C(OCCN1CCCCC1)c1cc2ccccc2o1 | 18.4% (inactive)
COc1ccc(-c2nc(CCNC(=O)c3cccs3)cs2)cc1 | 54.7% (active)
Cc1ccc2cc3cc(C(=O)NCCCN4CCc5ccccc5C4)oc3nc2c1 | 35% (inactive)
CC(NC(=O)/C(C#N)=C/c1ccc(Cl)c([N+](=O)[O-])c1)c1ccccc1 (configuration not stated) | 62.2% (active)
Nc1c(Cl)ncnc1N/N=C/c1ccccn1 | 85.2% (active)
O=C(Nc1ccc(Nc2ccccc2)cc1)C(Cl)Cl | 76.3% (active)
Clc1ccc2c(N/N=C/c3ccc(Br)cc3)ccnc2c1 | 55.6% (active)
O=S(=O)(/N=C/c1c(O)ccc2ccccc12)c1cccs1 | 20.6% (inactive)
CCOC(=O)C(=O)NNc1ccc(Cl)cc1 | 42.9% (inactive)
CCOC(=O)C(=O)C1=C(N2CCOCC2)/C(=C\c2ccc(F)cc2)CC1 | 36.2% (inactive)
CN(C)CCCN(C(=O)c1sc2ccccc2c1Cl)c1nc2ccc(F)cc2s1 | 55.7% (active)
O=C(c1cccc([N+](=O)[O-])c1)n1nc(-c2ccccc2)nc1NCc1ccccc1 | 49.2% (inactive)
O=C(/C=C/c1ccc(F)cc1)NCCc1ccc2c(c1)OCCO2 | 61.6% (active)
Fc1ccc(Nc2ccnc(Nc3ccc(F)cc3)n2)cc1 | 46.8% (inactive)
CN(C)S(=O)(=O)c1cccc2c1C(=O)c1ccccc1C2=O | 44.5% (inactive)
O=C(CN(Cc1ccccc1)S(=O)(=O)c1ccc(S(=O)(=O)N2CCOCC2)cc1)Nc1ccccc1 | 36.3% (inactive)
CC1=CC(=O)C=C(C)C1=NOS(=O)(=O)c1ccccc1 | 69.7% (active)
Cc1ccc(Nc2nnc(SCC(=O)Nc3ccc(S(=O)(=O)N4CCOCC4)cc3)s2)cc1 | 36% (inactive)
O=C(N/N=C/c1cc2c3c(c1O)CCCN3CCC2)c1ccccc1O | 34.8% (inactive)
CN(C)CCCN(C(=O)CCS(=O)(=O)c1ccccc1)c1nc2cc3c(cc2s1)OCO3 | 70.2% (active)
CCOc1ccc(N2C(=O)CC(N)C2=O)cc1 (configuration not stated) | 70% (active)
C#CCCCCCCC#CCN(C)C | 33.6% (inactive)
Cc1[nH]n(-c2ccccc2)c(=O)c1C(C[N+](=O)[O-])c1ccc(Br)cc1 (configuration not stated) | 79% (active)

Compound | inhibition
O=C1CCCc2ccccc2N1Cc1ccc(Cl)cc1Cl | 31.8% (inactive)
CCOc1oc(-c2ccc(OC)cc2)nc1C(F)(F)F | 40.6% (inactive)
COC(=O)c1sccc1NC(=O)c1csc(C)c1 | 49% (inactive)
CC(C)C(=O)c1cc2c(cc1NC(=O)Nc1cccc3ccccc13)OCCO2 | 49.3% (inactive)
CCOC(=O)c1ccc(N2CCOCC2)c(NC(=O)COCC(=O)O)c1 | 9.9% (inactive)
CC1CCN(c2ccccc2NC(=O)c2ccc(N3CCOCC3)c([N+](=O)[O-])c2)CC1 | 27.4% (inactive)
CCOc1ccccc1N1CCN(C(=O)CCCc2nc3ccccc3s2)CC1 | 48.7% (inactive)
COc1ccc(C(CCNCc2ccccc2F)c2ccc(F)cc2)cc1 (configuration not stated) | 45.1% (inactive)
CCCCOc1ccccc1NC(=O)c1ccco1 | 46.5% (inactive)
COCc1cc(=O)[nH]c(/N=C(\N)Nc2cccc(C)c2)n1 | 25.1% (inactive)
O=C1/C(=C/c2ccccc2)CCCc2ccccc21 | 72.1% (active)
CCCCSc1nnc(CCNC(=O)OC(C)(C)C)o1 | 47.8% (inactive)
Cc1cccc(N=C2NC(=O)/C(=C\c3cccs3)S2)c1 | 62.8% (active)
CC(C)N(C)CCOC(=O)c1ccccc1Br | 28.4% (inactive)
Cc1ccc(S(=O)(=O)c2nc(C)oc2NCc2ccccc2)cc1 | 34.9% (inactive)
CCOC(=O)c1c(NC2OC(=O)c3c2ccc(OC)c3OC)sc(C(=O)OC(C)(C)C)c1C (configuration not stated) | 65.2% (active)
C=CCn1c(CNC(=O)c2cccs2)nnc1SCC(=O)Nc1ccc(C(=O)O)cc1 | 28.1% (inactive)
CCCCNC(=O)Nc1nnc(-c2ccc(Cl)cc2)o1 | 54.4% (active)
COc1ccc(CCNCc2ccc(OCc3ccccc3)cc2)cc1 | 80.8% (active)
CCSc1nnc(-c2ccncc2)n1Cc1ccccc1 | 23.7% (inactive)
O=C(Nc1ccc2oc(-c3ccccc3)nc2c1)c1ccco1 | 96.3% (active)
